According to PubChem BioAssay (NCI):
The panel holds about 83,000 compounds, 20% with a hit somewhere; the sample as a whole holds those more often.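 Compound tested at a single concentration for 48 hours in 96-well plates; a percent growth value below 10 was scored as active.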 Unmarked numbers belong to inactive results. Active and inactive are the calls of the source.

Key:
Test in all cases: NCI-60 one-dose screen, 48 h (100 = growth as untreated, 0 = no growth, -100 = all killed)
Conditions in all cases: 10 µM unless noted
HCT-15 colon = test system: HCT-15 colon
HT29 colon = test system: HT29 colon
SNB-75 CNS = test system: SNB-75 CNS
SNB-19 CNS = test system: SNB-19 CNS
U251 CNS = test system: U251 CNS
PC-3 prostate = test system: PC-3 prostate
SK-MEL-5 melanoma = test system: SK-MEL-5 melanoma
UACC-62 melanoma = test system: UACC-62 melanoma
LOX IMVI melanoma = test system: LOX IMVI melanoma
SK-MEL-28 melanoma = test system: SK-MEL-28 melanoma
SK-MEL-2 melanoma = test system: SK-MEL-2 melanoma
EKVX NSCLC = test system: EKVX NSCLC
SN12C renal = test system: SN12C renal
UO-31 renal = test system: UO-31 renal
TK-10 renal = test system: TK-10 renal
ACHN renal = test system: ACHN renal
CAKI-1 renal = test system: CAKI-1 renal
A498 renal = test system: A498 renal
CCRF-CEM leukemia = test system: CCRF-CEM leukemia
MOLT-4 leukemia = test system: MOLT-4 leukemia

| Compound | growth (HCT-15 colon) | growth (HT29 colon) | growth (SNB-75 CNS) | growth (SNB-19 CNS) | growth (U251 CNS) | growth (PC-3 prostate) | growth (SK-MEL-5 melanoma) | growth (UACC-62 melanoma) | growth (LOX IMVI melanoma) | growth (SK-MEL-28 melanoma) | growth (SK-MEL-2 melanoma) | growth (EKVX NSCLC) | growth (SN12C renal) | growth (UO-31 renal) | growth (TK-10 renal) | growth (ACHN renal) | growth (CAKI-1 renal) | growth (A498 renal) | growth (CCRF-CEM leukemia) | growth (MOLT-4 leukemia) |
| --- | --- | --- | --- | --- | --- | --- | --- | --- | --- | --- | --- | --- | --- | --- | --- | --- | --- | --- | --- | --- |
| O=C(Nc1ccc(Nc2ccncc2)cc1)c1ccc([N+](=O)[O-])cc1 | 77.5% | 63.4% | 92% | 80.1% | 38% | 70% | 73.1% | 15.4% | 62.3% | 84.9% | 94.8% | 69.9% | 72.9% | 55.6% | 90.4% | 80.4% | 52.6% | 76% | 1.05% (active) | 6.48% (active) |
| Fc1cc2[nH]ncc2c2c3c(c(-c4cn[nH]c4C(F)(F)F)nc12)C1CCC3C1 (stereo not given) | 9.48% (active) | 13% | -4.22% (active) | 10.1% | 4.85% (active) | 14% | -28.8% (active) | -18.5% (active) | 0.44% (active) | -0.348% (active) | -32.6% (active) | 28.2% | 6.09% (active) | -44.2% (active) | -11.2% (active) | -0.693% (active) | -5.2% (active) | -80.2% (active) | 11.5% | 6.06% (active) |
| CN(C)CCCNc1nc(-c2cccc(C(Cl)(Cl)Cl)c2)nc(C(Cl)(Cl)Cl)n1 | 108% | 94.9% | 83.1% | 102% | 105% | 98.4% | 103% | 99.6% | 87.7% | 103% | 99% | 104% | 102% | 83.5% | 115% | 108% | 98.2% | 65.9% | 98.3% | 84.4% |
| CC(=O)OC[C@]12CC[C@@H]([C@@H](C)C(N)=O)[C@@H]1[C@H]1CC[C@@H]3[C@@]4(C)CC[C@H](OC(C)=O)C(C)(C)[C@@H]4CC[C@@]3(C)[C@]1(C)CC2 | -44.1% [100 µM] (active) | -77.7% [100 µM] (active) | -47.8% [100 µM] (active) | -40% [100 µM] (active) | -51.4% [100 µM] (active) | -47.4% [100 µM] (active) | -71.9% [100 µM] (active) | -83% [100 µM] (active) | -85.5% [100 µM] (active) | -73.2% [100 µM] (active) | -77.6% [100 µM] (active) | -25.2% [100 µM] (active) | -91.6% [100 µM] (active) | -97.5% [100 µM] (active) | -35.4% [100 µM] (active) | -75.7% [100 µM] (active) | -45.8% [100 µM] (active) | -81.7% [100 µM] (active) | -12.4% [100 µM] (active) | -29.1% [100 µM] (active) |
| O=C(CSc1nc2ccc([N+](=O)[O-])cc2[nH]1)Nc1ccc(F)c(Cl)c1 | 18.5% | 14.4% | 28.7% | 11.6% | 11.6% | 8.99% (active) | -10.8% (active) | 5.92% (active) | 24.2% | 22% | -7.66% (active) | 11.1% | 3.12% (active) | 3.59% (active) | 25.1% | 16.9% | 9.26% (active) | -13.1% (active) | 19% | 5.63% (active) |
| CC(C)OC(=O)Nc1cc(F)ccc1F | 105% | 98.3% | 95.3% | 96.2% | 100% | 99.7% | 101% | 94.1% | 106% | 102% | 112% | 98.8% | 99.5% | 89.7% | 97.7% | 100% | 96.5% | 96.9% | 103% | 101% |
| CC(C)=CC/C=C(/C)[C@H]1CC[C@]2(C)[C@@H]1CC[C@@H]1[C@@]3(C)CCC(=O)NC(C)(C)[C@@H]3CC[C@]12C | 11.7% [100 µM] | -0.044% [100 µM] (active) | 19.7% [100 µM] | 24.9% [100 µM] | -67% [100 µM] (active) | 16.5% [100 µM] | -93.5% [100 µM] (active) | -24.4% [100 µM] (active) | -90.1% [100 µM] (active) | -77.3% [100 µM] (active) | 3.93% [100 µM] (active) | 29.7% [100 µM] | -81.2% [100 µM] (active) | -98.7% [100 µM] (active) | 3.59% [100 µM] (active) | -63.5% [100 µM] (active) | 6.46% [100 µM] (active) | -16.4% [100 µM] (active) | -9.45% [100 µM] (active) | -14.3% [100 µM] (active) |
| CC(C)(C)c1cc(C(=O)Nc2ccccc2C(=O)NCCN)cc(C(C)(C)C)c1 | -56.7% (active) | -41.3% (active) | 66.5% | -46.1% (active) | -57.3% (active) | 4.8% (active) | 46% | -58.3% (active) | -98.5% (active) | -84% (active) | 20.3% | 17.8% | -30.8% (active) | 27.9% | 75.5% | -90.3% (active) | 45.4% | -11.6% (active) | -8.48% (active) | 20.6% |
| CC(=O)O.CC(=O)O.O.[Fe] | 111% | 98.7% | 114% | 98.2% | 107% | 93.4% | 107% | 93.7% | 100% | 112% | 109% | 147% | 95.2% | 89% | 105% | 107% | 130% | 89.8% | 131% | 116% |
| CCOc1cccc2c(NC(C)CCCN(CC)CC)c(C)cnc12 (stereo not given) | 99.1% | 85.1% | 67.9% | 102% | 103% | 85.9% | 108% | 108% | 90.2% | 126% | 105% | 104% | 95.2% | 73.3% | 101% | 109% | 103% | 97.7% | 108% | 93.2% |
| COc1ccc(-c2cc(-c3ccc(Cl)cc3)nc(NCCCCNc3ccnc4cc(Cl)ccc34)n2)cc1 | 0.532% (active) | 4.81% (active) | 99.5% | 95.5% | 70.9% | 54.8% | 26.8% | 84.8% | -78.3% (active) | -7.9% (active) | 78% | 77.3% | 77.1% | 35.5% | 107% | 91.8% | 64.3% | 3.15% (active) | 7.63% (active) | 3.22% (active) |
| CCOC(=O)C(c1ccccc1)N1C(=O)c2ccccc2C1=O (stereo not given) | 97.3% | 102% | 91.1% | 100% | 93.8% | 98.4% | 100% | 95% | 91.4% | 99.2% | 104% | 91.4% | 104% | 91.4% | 106% | 102% | 86.4% | 89.3% | 102% | 101% |
| Cn1cc(-c2noc(-c3cn(C)c4ncc(F)cc34)n2)c2ccccc21 | 58.2% | 66.1% | 1.91% (active) | 81.2% | 30.8% | 71.7% | 82.8% | 80.1% | 52.3% | 94.1% | 93.8% | 34.3% | 33.6% | 61.7% | 38.9% | 66.3% | 47.1% | 62.9% | 78% | 77.4% |
| O=S(=O)(NCCCNc1nccc(-c2c(-c3cccc(F)c3)nc3occn23)n1)c1cccc2ccccc12 | 29.2% | 5.59% (active) | 62.5% | 64.7% | 49.8% | 18.1% | 27% | 31.5% | 35.3% | 64.9% | 47.3% | 47.3% | 43.3% | 17.6% | 55.6% | 29.5% | 20.5% | 28.9% | 25.9% | 5.16% (active) |
| COc1c(B(O)O)cccc1-c1nc2ccc3[nH]ncc3c2c2c1CCC2 | 54.7% | 63.8% | 32.7% | 82.3% | 66.1% | 60.2% | 52.4% | 57.6% | 53.3% | 86.3% | 58.2% | 47.9% | 74.3% | 23.5% | 36.4% | 36.4% | 16.6% | 34.7% | 64.2% | 61.6% |
